From PubChem BioAssay
S2 tox – viability counter-screen for ATXN expression inhibitors | 400,000 compounds, 0.49% hits | S2 cells (HEK-293 line with an ATXN2-luciferase reporter) viability, CellTiter-Fluor protease fluorescence, 24 h | Potency, µM (titrated, usually from 56.7 µM), actives largely listed as cytotoxic | AID 651635; also: nearly all actives have a fitted effect of over 40% in size
TGFb SMAD3 inh – TGF-b pathway inhibition | HepG2 CAGA-GFP TGF-b/SMAD3 reporter, GFP fluorescence, 18 h; TGF-beta stimulated, 500 pg/mL final | Potency, µM (titrated, usually from 46.1 µM), for the others: top-dose activity, negative = inhibition, most hits filed as inhibitors | 410,000 compounds, 1.2% hits | AID 588855; also: % is scaled to controls: 0 for no effect and ±100 for the full control effect; nearly all actives have a fitted effect of over 65% in size
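TGF-beta reporter screen: HEPG2 CAGA-GFP, 1% FBS, 500 pg/mL TGF-beta final, 18 h; per-cell GFP summed per well; curves fitted and categorized by class.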
KB-3-1 tox – kills parental KB-3-1 adenocarcinoma cells; KB-3-1 viability, CellTiter-Glo ATP luminescence, 72 h; Potency, µM (highest dose often 46.1 µM), hits mostly cytotoxic; 400,000 compounds, 1.4% hits; AID 1347075; also: % is scaled to controls: 0 for no effect and ±100 for the full control effect; nearly all actives have a fitted effect of over 60% in size
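Viability of parental KB-3-1 cells, measured by CellTiter-Glo luminescence, followed a 72 h incubation at 37 °C with pinned compounds in phenol-red-free DMEM containing 10% FBS.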
KB-V1 cytotox – KB-V1 MDR subline cytotoxicity | Potency, µM (top dose mostly 46.1 µM), usual class: cytotoxic | AID 1347076 | 400,000 compounds, 3.4% hits | KB-V1 MDR cells viability, CellTiter-Glo, 72 h; also: % is scaled to controls: 0 for no effect and ±100 for the full control effect; nearly all actives have a fitted effect of over 60% in size
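Drug-selected KB-V1 cells, grown in DMEM lacking phenol red with 10% FBS, receive compound titrations; after three days at 37 degrees C, surviving cell ATP is quantified by CellTiter-Glo luminescence and responses normalized and curve-fitted.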
ATXN2 expr inh – ATXN2 expression inhibition; HEK-293 ATXN2-luciferase reporter, luminescence, 24 h; AID 1745845; 360,000 compounds, 0.72% hits; Potency, µM (doses to about 57 µM), for inactives: top-dose activity change, negative = inhibition, usual class: inhibitors; also: % is scaled to controls: 0 for no effect and ±100 for the full control effect; nearly all actives have a fitted effect of over 55% in size
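ATXN2-luciferase reporter cells (luciferase flanked by upstream and downstream ATXN2 gene portions) were treated 24 h at 37 °C with compounds at up to 57 uM. SteadyGlo luminescence gave expression; GF-AFC fluorescence gave viability.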
HepG2 viability – kills HepG2 cells in TGF-b inhibitor counter-screen; AID 588856; Potency, µM (series often up to 46.1 µM), without a hit: at the top dose activity change, negative = cytotoxicity, most hits filed as cytotoxic; 410,000 compounds, 0.76% hits; HepG2 CAGA-GFP viability, ATP luminescence, 18 h
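HepG2 CAGA-GFP cells (1000/well, DMEM with 1% FBS) received compound, then TGF-beta at 500 pg/mL final, and were incubated 18 hours at 37 degrees C. Viability was read by CellTiter-Glo luminescence. Media-only wells were set as complete cell-killing and DMSO as no toxicity.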
* = called active by the depositor; i = inactive; ? = inconclusive; nt = not tested or not shown; ! = repeats disagree. In the library only some 5.9% were active in any assay of this set; here they are far more common. Calls follow the shape of the dose curve; as a rule, active = well fitted curve in the direction sought with a large enough effect; inconclusive = small, poorly fitted or top-dose-only effect, or another doubt; inactive = no such curve, though single readings can be large; an effect the other way counts as inactive or inconclusive. Potency is read from the fitted curve at half-maximal effect.

SMILES | S2 tox | TGFb SMAD3 inh | KB-3-1 tox | KB-V1 cytotox | ATXN2 expr inh | HepG2 viability
CCCNC(=O)c1ccc2c(c1)N=C(C)c1c(C)ccc(C)c1S2 | ? | ? | 0.82µM* | ? | -7.3% | -22.1%
COc1ccccc1N1CCN(c2nc3ccc(C)cc3nc2-n2nc(C)cc2C)CC1 | i | ? | i | i | -28.7% | -23.7%
O=C(CNc1cc(S(=O)(=O)N2CCCC2)ccc1OCC(F)(F)F)Nc1cccc(C(F)(F)F)c1 | i | ? | 20.6µM* | 9.2µM* | -20.9% | -10.5%
O=C(NCc1ccc(F)cc1)c1noc2c1CCCCC2 | i | 2.6% | i | 16.4µM* | 32.9% | 6.8%
COC(=O)CNC(c1ccccc1)c1cc(Cl)ccc1NC(=O)c1cccc(Cl)c1 (stereo not given) | i | 4.7% | i | 5.17µM* | 1.9% | 8.7%
Cc1cc(C=c2sc3nc4ccccc4n3c2=O)c(C)n1-c1ccccc1 | nt | nt | nt | nt | 0.243µM* | nt
COc1cc(NC(=O)COC(=O)C2CC2)c(C)cc1[N+](=O)[O-] | i | 0.4% | i | i | -0.9% | -10.9%
Cc1ccc(C)c(OC(=O)C2CSC3(C)CCC(=O)N23)c1C (stereo not given) | i | -10.7% | 16.4µM* | i | nt | -20.8%
Cc1ccc(-c2cn(-c3ccccc3)c3[n+]2CCCS3)cc1 | i | ? | 1.84µM*! | i | ? | -6.6%
CCN(CC)CCNC(C(=O)Nc1cccc(C(C)=O)c1)c1ccccc1 (stereo not given) | i | -28.8% | i | i | -5.7% | 12.6µM*
CCOC(=O)c1c(NC(=O)/C=C/c2ccc3c(c2)OCO3)sc(C)c1CC | i | -1.1% | 20.6µM* | i | -18.2% | 3.0%
N#CC(C#N)=C(Nc1ccc(F)cc1)SCc1cccc(F)c1 | i | ? | 16.4µM* | ? | ? | -42.0%
COc1cc2c3nnc(-c4ccc(F)cc4)c-3cn(Cc3ccccc3F)c2cc1OC | i | 84.2% | 14.6µM* | i | 20µM* | 8.91µM*
CC(C)Cc1nn2c(=O)cc(COC(=O)c3cccc(NS(C)(=O)=O)c3)nc2s1 | nt | 0.9% | nt | nt | nt | 3.4%
C=CC[n+]1cccc2cc(Br)ccc21 | nt | -13.6% | i | i | nt | 3.9%
Oc1ccc(-c2ccc(-c3cc(Nc4cccc(CNC5CC5)c4)n[nH]3)cc2)c(O)c1 | nt | nt | nt | nt | 2.43µM* | nt
COc1cccc(CN2CCC(n3cc(C(=O)N4CCCCC4)nn3)CC2)c1OC | i | nt | nt | nt | nt | nt
Nc1c(C(=O)Nc2ccc(S(=O)(=O)N3CCCC3)cc2)sc2nc3ccc(OC(F)(F)F)cc3cc12 | nt | -12.2% | 14.6µM* | ? | ? | 1.78µM*
CCc1c(C)nc2ncnn2c1N1CCCC(C(=O)NCc2cccs2)C1 (stereo not given) | i | -2.0% | ? | 16.4µM* | 0.3% | -1.4%
Cc1nn(-c2ccccc2)c2c1N(CCCC(=O)NCc1ccccc1)C(=O)CS2 | ? | ? | ? | 16.4µM* | -18.9% | -21.4%
CC[C@@H](C)[C@H](N)C(=O)NC[C@H]1O[C@@H](n2cnc3c(N)ncnc32)[C@H](O)[C@@H]1O | i | -4.2% | i | ? | -0.8% | -4.1%
O=C(NCc1ccc(OC(F)(F)F)cc1)c1cc(-c2ccccc2)nn1CC1CC(c2cccnc2)=NO1 (stereo not given) | i | ? | i | 20.6µM* | -16.8% | -2.6%
NC(=O)c1cc([N+](=O)[O-])ccc1NCc1ccc(F)cc1 | ? | -6.2% | i | i | 2.6% | 1.5%
Cc1ccc(-c2csc(C(O)(c3ccccc3)C(F)(F)F)n2)cc1C (stereo not given) | ? | ? | i | i | -23.6% | -96.7%
Cc1cccc(CNCCn2cc(C(=O)Nc3ccccc3)nn2)c1 | i | nt | nt | nt | nt | nt
SMILES | S2 tox | TGFb SMAD3 inh | KB-3-1 tox | KB-V1 cytotox | ATXN2 expr inh | HepG2 viability
COc1ccc(/C=N\NC(=O)c2ccccc2F)cc1COc1ccc(F)cc1F | ? | ? | 5.17µM* | ? | 8.8% | -23.5%
COCCCNC(=O)Nc1cc(C(=O)NCc2ccc(OC)cc2)ccc1N1CCCC1 | i | 17.8% | i | i | 34.2% | -5.8%
Cc1nc2ncnn2c(N2CCCC(C(=O)Nc3ccccc3Br)C2)c1C (stereo not given) | i | -3.2% | i | 10.3µM* | -35.3% | -33.9%
CC(C)C[C@H](NC(=O)c1nc[nH]c1C(=O)NC1CCN(C(=O)OC(C)(C)C)CC1)C(=O)OC(C)(C)C | ? | ? | ? | i | ? | -76.8%
Cc1cccc(C(=O)N(c2ccccn2)C(C)c2ccco2)c1 (stereo not given) | i | -14.0% | i | i | -19.2% | 25.8%
COc1ccc(C(=O)Nc2ccc3c(c2)CCCN3C(=O)c2cccs2)c(OC)c1 | ? | -10.8% | ? | ? | ? | -6.2%
O=C(COc1ccccc1)NCc1ccccc1 | i | 0.0% | i | i | 13.0% | 11.0%
O=C1c2[nH]nc(-c3ccccc3O)c2C(c2ccccc2F)N1Cc1ccco1 (stereo not given) | ? | ? | i | i | 10.9% | -64.0%
CCOC(=O)c1cc(C#N)c(SCc2ccc(C#N)cc2)nc1C | i | 14.0% | i | 2.31µM* | -6.0% | -13.9%
CCCCOc1ccc(CONS(=O)(=O)c2ccc(NC(C)=O)cc2)cc1Cl | i | ? | i | 14.6µM* | -10.7% | -31.1%
Cn1c(=O)c2sccc2n2c(CCCC(=O)Nc3ccc(Oc4ccccc4)cc3)nnc12 | nt | 12.6µM* | nt | nt | nt | -37.6%
Cc1ccc(S(=O)(=O)NCc2ccccc2)cc1C(=O)N1CCCCC1 | i | -5.9% | i | i | -9.7% | -53.0%
Clc1cccc(CSc2nnc(-c3ccccn3)n2Cc2ccco2)c1 | i | -22.3% | ? | 10.3µM* | -11.9% | -25.0%
COc1cc(C#N)ccc1OCC(=O)Nc1cccc(S(=O)(=O)N2CCCC2)c1 | i | -8.6% | i | 16.4µM* | nt | -6.6%
COc1ccc(N(CC(=O)Nc2cc(OC)cc(OC)c2)S(=O)(=O)c2c(C)noc2C)cc1 | ? | ? | ? | i | ? | -19.4%
COc1ccc(NC(=O)Cn2cnc3sc(C)c(S(=O)(=O)N4CCN(C)CC4)c3c2=O)cc1Cl | i | -13.2% | i | i | -3.2% | 1.2%
CCOC(=O)C(=O)Nc1ccc(S(=O)(=O)Nc2nccs2)cc1 | i | -0.9% | i | ? | -2.2% | 8.4%
COc1ccc(Nc2nc(-c3cccc(OC)c3O)nc3ccccc23)cc1 | ? | -22.4% | i | i | -2.2% | -6.6%
Fc1ccc(Nc2c(-c3c[nH]c4ccccc34)nc3ccccn23)cc1 | i | -6.2% | i | i | 12.7% | -32.0%
